Reference: the supplement of paper PMC4466140

Assays:
Experiment in all cases: SPOT peptide array binding signal intensity (averaged, normalized) (arbitrary units (background-subtracted, floor 0; scale differs between SH3 domains)); higher = stronger binding of the SH3 domain to the peptide
AgAbp1 = target: AgAbp1
Procedure: (§1)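 GST-tagged SH3 domains from S. cerevisiae (Sc), A. gossypii (Ag), C. albicans (Ca) and S. pombe (Sp) were incubated at 10 ug/ml overnight at 4 C on cellulose SPOT membranes carrying 292 synthetic 15-mer peptides mined from the S. cerevisiae proteome (cysteines replaced by serines). Binding was detected with anti-GST antibody, HRP secondary and chemiluminescence, quantified with Genespotter, and reported as normalized spot intensities averaged over biological replicates.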

AgBbc1 = target: AgBbc1
Procedure: as §1

AgBem1-D1 = target: AgBem1-D1
Procedure: as §1

AgBzz1-D1 = target: AgBzz1-D1
Procedure: as §1

AgBzz1-D2 = target: AgBzz1-D2
Procedure: as §1

AgCyk3 = target: AgCyk3
Procedure: as §1

AgFus1 = target: AgFus1
Procedure: as §1

AgHof1 = target: AgHof1
Procedure: as §1

AgHse1 = target: AgHse1
Procedure: as §1

AgLsb1 = target: AgLsb1
Procedure: as §1

AgLsb4 = target: AgLsb4
Procedure: as §1

AgMyo5 = target: AgMyo5
Procedure: as §1

AgNbp2 = target: AgNbp2
Procedure: as §1

AgRvs167 = target: AgRvs167
Procedure: as §1

AgSho1 = target: AgSho1
Procedure: as §1

AgSla1-D1-D2 = target: AgSla1-D1-D2
Procedure: as §1

AgSla1-D3 = target: AgSla1-D3
Procedure: as §1

CaAbp1-D1 = target: CaAbp1-D1
Procedure: as §1

CaAbp1-D2 = target: CaAbp1-D2
Procedure: as §1

CaBbc1 = target: CaBbc1
Procedure: as §1

CaBem1-D1 = target: CaBem1-D1
Procedure: as §1

CaBzz1-D1 = target: CaBzz1-D1
Procedure: as §1

CaBzz1-D2 = target: CaBzz1-D2
Procedure: as §1

CaCyk3 = target: CaCyk3
Procedure: as §1

CaFus1 = target: CaFus1
Procedure: as §1

CaHof1 = target: CaHof1
Procedure: as §1

CaHse1 = target: CaHse1
Procedure: as §1

CaLsb1 = target: CaLsb1
Procedure: as §1

CaLsb4 = target: CaLsb4
Procedure: as §1

CaMyo5 = target: CaMyo5
Procedure: as §1

CaNbp2 = target: CaNbp2
Procedure: as §1

CaRvs167 = target: CaRvs167
Procedure: as §1

CaRvs167-3 = target: CaRvs167-3
Procedure: as §1

CaSho1 = target: CaSho1
Procedure: as §1

CaSla1-D1-D2 = target: CaSla1-D1-D2
Procedure: as §1

CaSla1-D3 = target: CaSla1-D3
Procedure: as §1

ScAbp1 = target: ScAbp1
Procedure: as §1

ScBbc1 = target: ScBbc1
Procedure: as §1

ScBem1-D1 = target: ScBem1-D1
Procedure: as §1

ScBzz1-D1 = target: ScBzz1-D1
Procedure: as §1

ScBzz1-D2 = target: ScBzz1-D2
Procedure: as §1

ScCyk3 = target: ScCyk3
Procedure: as §1

ScFus1 = target: ScFus1
Procedure: as §1

ScHof1 = target: ScHof1
Procedure: as §1

ScHse1 = target: ScHse1
Procedure: as §1

ScLsb1 = target: ScLsb1
Procedure: as §1

ScLsb2 = target: ScLsb2
Procedure: as §1

ScLsb3 = target: ScLsb3
Procedure: as §1

ScLsb4 = target: ScLsb4
Procedure: as §1

ScMyo3 = target: ScMyo3
Procedure: as §1

ScMyo5 = target: ScMyo5
Procedure: as §1

ScNbp2 = target: ScNbp2
Procedure: as §1

ScPex13 = target: ScPex13
Procedure: as §1

ScRvs167 = target: ScRvs167
Procedure: as §1

ScSho1 = target: ScSho1
Procedure: as §1

ScSla1-D1-D2 = target: ScSla1-D1-D2
Procedure: as §1

ScSla1-D3 = target: ScSla1-D3
Procedure: as §1

SpAbp1-D1 = target: SpAbp1-D1
Procedure: as §1

SpBbc1 = target: SpBbc1
Procedure: as §1

SpBzz1-D1 = target: SpBzz1-D1
Procedure: as §1

SpBzz1-D2 = target: SpBzz1-D2
Procedure: as §1

SpCyk3 = target: SpCyk3
Procedure: as §1

SpHof1 = target: SpHof1
Procedure: as §1

SpHof1-2 = target: SpHof1-2
Procedure: as §1

SpHof1-3 = target: SpHof1-3
Procedure: as §1

SpHse1 = target: SpHse1
Procedure: as §1

SpLsb1 = target: SpLsb1
Procedure: as §1

SpLsb4 = target: SpLsb4
Procedure: as §1

SpMyo1 = target: SpMyo1
Procedure: as §1

SpNbp2 = target: SpNbp2
Procedure: as §1

SpPex13 = target: SpPex13
Procedure: as §1

SpRvs167 = target: SpRvs167
Procedure: as §1

SpSla1-D1-D2 = target: SpSla1-D1-D2
Procedure: as §1

SpSla1-D3 = target: SpSla1-D3
Procedure: as §1

LKVTPGRRAPTISKI
SPOT peptide array binding signal intensity (AgAbp1): 22 | SPOT peptide array binding signal intensity (AgBbc1): 41 | SPOT peptide array binding signal intensity (AgBem1-D1): 63.5 | SPOT peptide array binding signal intensity (AgBzz1-D1): 81 | SPOT peptide array binding signal intensity (AgBzz1-D2): 24 | SPOT peptide array binding signal intensity (AgCyk3): 3 | SPOT peptide array binding signal intensity (AgFus1): 22 | SPOT peptide array binding signal intensity (AgHof1): 15 | SPOT peptide array binding signal intensity (AgHse1): 18.5 | SPOT peptide array binding signal intensity (AgLsb1): ≤ 0 | SPOT peptide array binding signal intensity (AgLsb4): ≤ 0 | SPOT peptide array binding signal intensity (AgMyo5): 5.5 | SPOT peptide array binding signal intensity (AgNbp2): 1920 | SPOT peptide array binding signal intensity (AgRvs167): 1.17 | SPOT peptide array binding signal intensity (AgSho1): ≤ 0 | SPOT peptide array binding signal intensity (AgSla1-D1-D2): 7.5 | SPOT peptide array binding signal intensity (AgSla1-D3): 1 | SPOT peptide array binding signal intensity (CaAbp1-D1): 435 | SPOT peptide array binding signal intensity (CaAbp1-D2): 160 | SPOT peptide array binding signal intensity (CaBbc1): 247 | SPOT peptide array binding signal intensity (CaBem1-D1): 5 | SPOT peptide array binding signal intensity (CaBzz1-D1): 154 | SPOT peptide array binding signal intensity (CaBzz1-D2): 148 | SPOT peptide array binding signal intensity (CaCyk3): 18 | SPOT peptide array binding signal intensity (CaFus1): ≤ 0 | SPOT peptide array binding signal intensity (CaHof1): 0.5 | SPOT peptide array binding signal intensity (CaHse1): 0.5 | SPOT peptide array binding signal intensity (CaLsb1): ≤ 0 | SPOT peptide array binding signal intensity (CaLsb4): ≤ 0 | SPOT peptide array binding signal intensity (CaMyo5): 6.25 | SPOT peptide array binding signal intensity (CaNbp2): 2720 | SPOT peptide array binding signal intensity (CaRvs167): 1.5 | SPOT peptide array binding signal intensity (CaRvs167-3): 27.5 | SPOT peptide array binding signal intensity (CaSho1): 15.5 | SPOT peptide array binding signal intensity (CaSla1-D1-D2): 56 | SPOT peptide array binding signal intensity (CaSla1-D3): 1.5 | SPOT peptide array binding signal intensity (ScAbp1): 21 | SPOT peptide array binding signal intensity (ScBbc1): 1.75 | SPOT peptide array binding signal intensity (ScBem1-D1): 9 | SPOT peptide array binding signal intensity (ScBzz1-D1): 26 | SPOT peptide array binding signal intensity (ScBzz1-D2): 5.5 | SPOT peptide array binding signal intensity (ScCyk3): 10 | SPOT peptide array binding signal intensity (ScFus1): 0.5 | SPOT peptide array binding signal intensity (ScHof1): ≤ 0 | SPOT peptide array binding signal intensity (ScHse1): 99 | SPOT peptide array binding signal intensity (ScLsb1): ≤ 0 | SPOT peptide array binding signal intensity (ScLsb2): 3 | SPOT peptide array binding signal intensity (ScLsb3): 21.5 | SPOT peptide array binding signal intensity (ScLsb4): ≤ 0 | SPOT peptide array binding signal intensity (ScMyo3): 39.5 | SPOT peptide array binding signal intensity (ScMyo5): 20.2 | SPOT peptide array binding signal intensity (ScNbp2): 4490 | SPOT peptide array binding signal intensity (ScPex13): ≤ 0 | SPOT peptide array binding signal intensity (ScRvs167): 0.333 | SPOT peptide array binding signal intensity (ScSho1): 33 | SPOT peptide array binding signal intensity (ScSla1-D1-D2): 61.5 | SPOT peptide array binding signal intensity (ScSla1-D3): 32.8 | SPOT peptide array binding signal intensity (SpAbp1-D1): 170 | SPOT peptide array binding signal intensity (SpBbc1): 1 | SPOT peptide array binding signal intensity (SpBzz1-D1): 332 | SPOT peptide array binding signal intensity (SpBzz1-D2): 1.25 | SPOT peptide array binding signal intensity (SpCyk3): 1.5 | SPOT peptide array binding signal intensity (SpHof1): 37.8 | SPOT peptide array binding signal intensity (SpHof1-2): 0.5 | SPOT peptide array binding signal intensity (SpHof1-3): 165 | SPOT peptide array binding signal intensity (SpHse1): 67.8 | SPOT peptide array binding signal intensity (SpLsb1): ≤ 0 | SPOT peptide array binding signal intensity (SpLsb4): 30 | SPOT peptide array binding signal intensity (SpMyo1): 352 | SPOT peptide array binding signal intensity (SpNbp2): 8 | SPOT peptide array binding signal intensity (SpPex13): ≤ 0 | SPOT peptide array binding signal intensity (SpRvs167): ≤ 0 | SPOT peptide array binding signal intensity (SpSla1-D1-D2): 4 | SPOT peptide array binding signal intensity (SpSla1-D3): ≤ 0

PVLPPPRSPNRPTLS
SPOT peptide array binding signal intensity (SpBzz1-D2): ≤ 0 | SPOT peptide array binding signal intensity (SpCyk3): 1 | SPOT peptide array binding signal intensity (SpHof1): 7.5 | SPOT peptide array binding signal intensity (SpHof1-2): 12.5 | SPOT peptide array binding signal intensity (SpHof1-3): 46.5 | SPOT peptide array binding signal intensity (SpHse1): 108 | SPOT peptide array binding signal intensity (SpLsb1): 866 | SPOT peptide array binding signal intensity (SpLsb4): 3730 | SPOT peptide array binding signal intensity (SpMyo1): 71.2 | SPOT peptide array binding signal intensity (SpNbp2): 8 | SPOT peptide array binding signal intensity (SpPex13): ≤ 0 | SPOT peptide array binding signal intensity (SpRvs167): 1240 | SPOT peptide array binding signal intensity (SpSla1-D1-D2): ≤ 0 | SPOT peptide array binding signal intensity (SpSla1-D3): ≤ 0
